# Test results taken from PubChem BioAssay.
# Active and inactive are the calls of the source.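 Rule for the calls: active = normalized viability below 100% at a tested concentration; inactive = the rest.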
# Assay: ovarian cancer cell viability with rucaparib, profiling panel, oncology-focused library, rucaparib conditional (AID 1508598)
# Details: patient-derived ovarian cancer cells, CellTiter-Glo viability, 144 h; at 0.00122 µM; OCI-P5x cells; with rucaparib 20 µM; stronger effect = lower value; 100% = cells with rucaparib alone
row,Structure (SMILES),viability
1,CNC(=O)c1cc(COc2nnc(Nc3ccc(Cl)cc3)c3ccoc23)ccn1,102% (inactive)
2,Nc1ccn([C@@H]2O[C@H](CO)[C@@H](O)C2(F)F)c(=O)n1,55.8% (active)
3,O=C(CCCCCCC(=O)Nc1ccc([C@H]2O[C@@H](CSc3nc(-c4ccccc4)c(-c4ccccc4)o3)C[C@@H](c3ccc(CO)cc3)O2)cc1)NO,90.6% (active)
4,CNC(=O)c1cc(Oc2ccc(NC(=O)Nc3ccc(Cl)c(C(F)(F)F)c3)c(F)c2)ccn1,109% (inactive)
5,CS(=O)(=O)N1CCc2c(-c3cnc(N)nc3)nc(N3CCOCC3)nc21,115% (inactive)

# Same assay, conditions: patient-derived ovarian cancer cells, CellTiter-Glo viability, 144 h; at 0.00122 µM; OCI-P5x cells; without rucaparib; stronger effect = lower value
row,Structure (SMILES),viability
1,CNC(=O)c1cc(COc2nnc(Nc3ccc(Cl)cc3)c3ccoc23)ccn1,109% (inactive)
2,Nc1ccn([C@@H]2O[C@H](CO)[C@@H](O)C2(F)F)c(=O)n1,27% (active)
3,O=C(CCCCCCC(=O)Nc1ccc([C@H]2O[C@@H](CSc3nc(-c4ccccc4)c(-c4ccccc4)o3)C[C@@H](c3ccc(CO)cc3)O2)cc1)NO,114% (inactive)
4,CNC(=O)c1cc(Oc2ccc(NC(=O)Nc3ccc(Cl)c(C(F)(F)F)c3)c(F)c2)ccn1,106% (inactive)
5,CS(=O)(=O)N1CCc2c(-c3cnc(N)nc3)nc(N3CCOCC3)nc21,111% (inactive)

# Same assay, conditions: patient-derived ovarian cancer cells, CellTiter-Glo viability, 144 h; at 0.00488 µM; OCI-C5x cells; with rucaparib 10 µM; stronger effect = lower value; 100% = cells with rucaparib alone
row,Structure (SMILES),viability
1,CNC(=O)c1cc(COc2nnc(Nc3ccc(Cl)cc3)c3ccoc23)ccn1,108% (inactive)
2,Nc1ccn([C@@H]2O[C@H](CO)[C@@H](O)C2(F)F)c(=O)n1,81% (active)
3,O=C(CCCCCCC(=O)Nc1ccc([C@H]2O[C@@H](CSc3nc(-c4ccccc4)c(-c4ccccc4)o3)C[C@@H](c3ccc(CO)cc3)O2)cc1)NO,115% (inactive)
4,CNC(=O)c1cc(Oc2ccc(NC(=O)Nc3ccc(Cl)c(C(F)(F)F)c3)c(F)c2)ccn1,109% (inactive)
5,CS(=O)(=O)N1CCc2c(-c3cnc(N)nc3)nc(N3CCOCC3)nc21,96.5% (active)

# Same assay, conditions: patient-derived ovarian cancer cells, CellTiter-Glo viability, 144 h; at 0.00488 µM; OCI-C5x cells; without rucaparib; stronger effect = lower value
row,Structure (SMILES),viability
1,CNC(=O)c1cc(COc2nnc(Nc3ccc(Cl)cc3)c3ccoc23)ccn1,113% (inactive)
2,Nc1ccn([C@@H]2O[C@H](CO)[C@@H](O)C2(F)F)c(=O)n1,80% (active)
3,O=C(CCCCCCC(=O)Nc1ccc([C@H]2O[C@@H](CSc3nc(-c4ccccc4)c(-c4ccccc4)o3)C[C@@H](c3ccc(CO)cc3)O2)cc1)NO,132% (inactive)
4,CNC(=O)c1cc(Oc2ccc(NC(=O)Nc3ccc(Cl)c(C(F)(F)F)c3)c(F)c2)ccn1,98.5% (active)
5,CS(=O)(=O)N1CCc2c(-c3cnc(N)nc3)nc(N3CCOCC3)nc21,111% (inactive)

# Same assay, conditions: patient-derived ovarian cancer cells, CellTiter-Glo viability, 144 h; at 0.00488 µM; OCI-P5x cells; with rucaparib 20 µM; stronger effect = lower value; 100% = cells with rucaparib alone
row,Structure (SMILES),viability
1,CNC(=O)c1cc(COc2nnc(Nc3ccc(Cl)cc3)c3ccoc23)ccn1,102% (inactive)
2,Nc1ccn([C@@H]2O[C@H](CO)[C@@H](O)C2(F)F)c(=O)n1,57.2% (active)
3,O=C(CCCCCCC(=O)Nc1ccc([C@H]2O[C@@H](CSc3nc(-c4ccccc4)c(-c4ccccc4)o3)C[C@@H](c3ccc(CO)cc3)O2)cc1)NO,90% (active)
4,CNC(=O)c1cc(Oc2ccc(NC(=O)Nc3ccc(Cl)c(C(F)(F)F)c3)c(F)c2)ccn1,114% (inactive)
5,CS(=O)(=O)N1CCc2c(-c3cnc(N)nc3)nc(N3CCOCC3)nc21,113% (inactive)

# Same assay, conditions: patient-derived ovarian cancer cells, CellTiter-Glo viability, 144 h; at 0.00488 µM; OCI-P5x cells; without rucaparib; stronger effect = lower value
row,Structure (SMILES),viability
1,CNC(=O)c1cc(COc2nnc(Nc3ccc(Cl)cc3)c3ccoc23)ccn1,108% (inactive)
2,Nc1ccn([C@@H]2O[C@H](CO)[C@@H](O)C2(F)F)c(=O)n1,22.9% (active)
3,O=C(CCCCCCC(=O)Nc1ccc([C@H]2O[C@@H](CSc3nc(-c4ccccc4)c(-c4ccccc4)o3)C[C@@H](c3ccc(CO)cc3)O2)cc1)NO,108% (inactive)
4,CNC(=O)c1cc(Oc2ccc(NC(=O)Nc3ccc(Cl)c(C(F)(F)F)c3)c(F)c2)ccn1,109% (inactive)
5,CS(=O)(=O)N1CCc2c(-c3cnc(N)nc3)nc(N3CCOCC3)nc21,112% (inactive)

# Same assay, conditions: patient-derived ovarian cancer cells, CellTiter-Glo viability, 144 h; at 0.0195 µM; OCI-C5x cells; with rucaparib 10 µM; stronger effect = lower value; 100% = cells with rucaparib alone
row,Structure (SMILES),viability
1,CNC(=O)c1cc(COc2nnc(Nc3ccc(Cl)cc3)c3ccoc23)ccn1,105% (inactive)
2,Nc1ccn([C@@H]2O[C@H](CO)[C@@H](O)C2(F)F)c(=O)n1,69.2% (active)
3,O=C(CCCCCCC(=O)Nc1ccc([C@H]2O[C@@H](CSc3nc(-c4ccccc4)c(-c4ccccc4)o3)C[C@@H](c3ccc(CO)cc3)O2)cc1)NO,112% (inactive)
4,CNC(=O)c1cc(Oc2ccc(NC(=O)Nc3ccc(Cl)c(C(F)(F)F)c3)c(F)c2)ccn1,114% (inactive)
5,CS(=O)(=O)N1CCc2c(-c3cnc(N)nc3)nc(N3CCOCC3)nc21,106% (inactive)

# Same assay, conditions: patient-derived ovarian cancer cells, CellTiter-Glo viability, 144 h; at 0.0195 µM; OCI-C5x cells; without rucaparib; stronger effect = lower value
row,Structure (SMILES),viability
1,CNC(=O)c1cc(COc2nnc(Nc3ccc(Cl)cc3)c3ccoc23)ccn1,105% (inactive)
2,Nc1ccn([C@@H]2O[C@H](CO)[C@@H](O)C2(F)F)c(=O)n1,58.3% (active)
3,O=C(CCCCCCC(=O)Nc1ccc([C@H]2O[C@@H](CSc3nc(-c4ccccc4)c(-c4ccccc4)o3)C[C@@H](c3ccc(CO)cc3)O2)cc1)NO,130% (inactive)
4,CNC(=O)c1cc(Oc2ccc(NC(=O)Nc3ccc(Cl)c(C(F)(F)F)c3)c(F)c2)ccn1,91.4% (active)
5,CS(=O)(=O)N1CCc2c(-c3cnc(N)nc3)nc(N3CCOCC3)nc21,125% (inactive)
